# Bioassay records: PubChem BioAssay, The Scripps Research Institute Molecular Screening Center
# pPAFAH inh: pPAFAH enzyme inhibitors, primary screen, biochemical, fluorescence polarization, human; Platelet-activating factor acetylhydrolase (Homo sapiens), Q13093; inhibition, % at 3.39 µM; actives 1.5% (n = 330,000); recombinant pPAFAH, FP-rhodamine probe fluorescence polarization; AID 463082, 2010;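 active = inhibition above the mean inhibition across the screen plus 3 SD, cut at about 25% in these data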;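 note: inhibitors block binding of the rhodamine activity-based probe so polarization drops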
# Fam108B counter: mouse Fam108B serine hydrolase inhibitors, primary screen, counter-screen for RBBP9 inhibitor project, biochemical, fluorescence polarization; recombinant Fam108B, FP-Rh probe fluorescence polarization; inhibition, % at 9.51 µM; actives 0.33% (n = 300,000); AID 1947, 2009;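 active = inhibition above the screen mean inhibition plus 3 SD, computed separately per campaign, cut at about 18% in these data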;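 note: inhibitors lower polarization as less probe binds the enzyme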
# PAFAH1B2 inh: PAFAH1B2 enzyme inhibitors, primary screen, biochemical, fluorescence polarization, human; recombinant PAFAH1B2, FP-rhodamine activity probe; AID 492953, 2010; Platelet-activating factor acetylhydrolase IB subunit alpha2 (Homo sapiens), P68402; inhibition, % at 3.39 µM; actives 1.2% (n = 340,000);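 active = inhibition above the mean of all tested compounds plus 3 SD, cut at about 24% in these data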
# PAFAH1B3 inh: PAFAH1B3 enzyme inhibitors, primary screen, biochemical, fluorescence polarization, human; actives 0.28% (n = 340,000); Platelet-activating factor acetylhydrolase IB subunit alpha1 (Homo sapiens), Q15102; recombinant PAFAH1B3, FP-rhodamine probe; AID 492972, 2010; inhibition, % at 3.39 µM;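 active = inhibition above the screen-wide average of all tested compounds plus 3 SD, cut at about 25% in these data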
# Target sequence (Q15102 whole entry, looked up): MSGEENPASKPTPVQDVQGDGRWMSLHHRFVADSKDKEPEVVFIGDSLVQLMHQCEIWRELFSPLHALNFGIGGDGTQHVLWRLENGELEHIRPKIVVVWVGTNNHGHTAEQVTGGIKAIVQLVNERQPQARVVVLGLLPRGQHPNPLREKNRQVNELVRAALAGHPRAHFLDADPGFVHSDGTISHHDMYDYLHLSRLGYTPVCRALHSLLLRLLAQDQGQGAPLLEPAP
# PAFAH2 FP inh: PAFAH2 enzyme inhibitors, primary screen, biochemical, fluorescence polarization, human. recombinant PAFAH2, FP-rhodamine activity probe. inhibition, % at 3.39 µM. actives 0.99% (n = 340,000). Platelet-activating factor acetylhydrolase 2, cytoplasmic (Homo sapiens), Q99487. AID 492956, 2010;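 active = inhibition above the mean over all tested compounds plus 3 SD, cut at about 30% in these data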;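 note: inhibitors block probe labeling of enzyme so polarization drops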
# PME-1 primary: PME-1 inhibitors via competitive probe labeling, primary screen, biochemical, fluorescence polarization, FP-Rh probe, HTS; actives 0.53% (n = 320,000); inhibition, % at 5.9 µM; Protein phosphatase methylesterase 1 (Homo sapiens), Q9Y570; recombinant PME-1;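 active = inhibition above the campaign mean of all compounds plus 3 SD, cut at about 26% in these data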;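 note: competitive labeling of PME-1 active site by serine hydrolase directed probe; inhibitors block probe labeling so polarization falls and inhibition rises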
# Target sequence (Q9Y570 whole entry, looked up): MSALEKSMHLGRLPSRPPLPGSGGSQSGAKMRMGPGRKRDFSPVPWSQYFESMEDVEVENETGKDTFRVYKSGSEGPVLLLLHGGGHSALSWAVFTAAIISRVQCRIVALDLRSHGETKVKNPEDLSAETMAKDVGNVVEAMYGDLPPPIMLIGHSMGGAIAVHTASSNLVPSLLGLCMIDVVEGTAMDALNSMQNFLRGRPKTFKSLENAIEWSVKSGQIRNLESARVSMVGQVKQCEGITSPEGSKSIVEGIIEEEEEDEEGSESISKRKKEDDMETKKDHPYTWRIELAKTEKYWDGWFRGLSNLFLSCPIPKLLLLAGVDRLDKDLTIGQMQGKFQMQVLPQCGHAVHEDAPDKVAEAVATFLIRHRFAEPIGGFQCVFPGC
# PAFAH2 FP conf: PAFAH2 enzyme inhibitors, confirmation, biochemical, fluorescence polarization, human; shares compounds with PAFAH2 FP inh; recombinant PAFAH2, FP-rhodamine activity probe; inhibition, % at 3.39 µM; actives 65% (n = 2,300); AID 493030, 2011;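 active = mean inhibition over three repeats above a set limit taken from the earlier primary screen, cut at about 30% in these data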;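 note: inhibitor blocks binding of rhodamine activity probe so polarization falls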
# Numbers stand for hits; - = inactive; . = no result shown. In the library only some 2.9% were active in any assay of this set; here they are far more common.
SMILES,pPAFAH inh,Fam108B counter,PAFAH1B2 inh,PAFAH1B3 inh,PAFAH2 FP inh,PME-1 primary,PAFAH2 FP conf
Cc1cc(C(=O)OCC(=O)Nc2cc(Cl)ccc2C)c(C)o1,-,.,-,-,-,-,.
COC(=O)Cn1cnc2c(oc3ccccc32)c1=O,-,-,-,-,-,-,.
CCOc1c(Br)cc(C(=O)OCC(=O)N2CCc3ccccc3C2)cc1OC,-,.,-,-,-,-,.
Cc1ccc(C(=O)OCC(=O)N2CCc3ccccc32)cc1,-,-,-,-,63.4,-,62.7
COc1ccc2[nH]c(CN3CCN(CC=C(C)C)C(CCO)C3)c(C)c2c1 (stereo unspecified),-,-,-,-,-,-,.
O=c1ccc(-c2ccc(S(=O)(=O)Nc3ccc(F)cc3)o2)n[nH]1,-,-,-,-,-,-,.
Cc1ccc(-c2ccc(/C=N/NC(=O)Cc3nnc(N)s3)o2)cc1Cl,-,-,-,-,55,-,-
CCN1C(=O)c2ccc(-c3nc4ccccc4c(=O)o3)cc2C1=O,-,-,-,-,35,-,63
Cc1ccc(S(=O)(=O)N2CCOCC2)cc1NC(=O)COC(=O)c1ccc(Cl)s1,-,.,-,-,44.1,.,32.5
CCCNC(=O)C1CCN(S(=O)(=O)c2ccc3c(c2)OCCO3)CC1,-,-,-,-,-,-,.
O=C(COC(=O)c1ccccc1SCC(=O)N1CCCC1)Nc1ccccc1,-,-,-,-,88,-,80
CC(C)CN1CCC(Oc2cccc(C(=O)NCCc3ccccc3)c2)CC1,-,-,-,-,-,-,.
C=CCn1c(C)cc(C(=O)COC(=O)/C=C/c2ccc(OC)cc2)c1C,-,-,-,-,62,-,57
CC(C)CNC(=O)COC(=O)c1n[nH]c2ccccc12,-,-,-,-,56,-,39
O=C(CSc1nnc(CNC(=O)c2ccccc2F)o1)NCCc1ccccc1,-,-,-,-,54,-,-
COc1ccc(NS(=O)(=O)c2cccc(C(=O)NNC(=O)NCCCl)c2)cc1,-,-,-,-,-,-,.
Cc1ccc(CNS(=O)(=O)c2cc3c(cc2C)NC(=O)CO3)cc1,-,-,-,-,-,-,.
O=S(=O)(Nc1ccc2cn[nH]c2c1)c1ccc(Cl)s1,-,-,-,-,-,-,.
O=C(COC(=O)c1cccc(S(=O)(=O)N2CCCC2)c1)Nc1ccccc1C(F)(F)F,.,.,-,-,45,.,40
Cc1ccc(NC(=O)COC(=O)c2cccnc2Cl)cc1S(=O)(=O)N1CCOCC1,-,.,-,-,44.4,.,38.1
O=C(COC(=O)c1ccc2[nH]c3c(c2c1)CCCC3)Nc1ccccc1Cl,-,-,-,-,32,-,-
C=CCSC1=N/C(=C\c2cc(OC)c3c(c2)OCO3)C(=O)S1,-,-,-,-,42,-,43
COc1cc(/C=C/C(=O)OCC(=O)NCc2ccccc2OC)ccc1O,-,-,-,-,50,-,49
COc1ccc(NC2CC(=O)N(c3ccccc3)C2=O)cc1 (stereo unspecified),-,-,-,-,41,-,-
CC1CCN(C(=O)COC(=O)c2ccc3c(c2)OCO3)CC1,-,-,-,-,39,-,-
SMILES,pPAFAH inh,Fam108B counter,PAFAH1B2 inh,PAFAH1B3 inh,PAFAH2 FP inh,PME-1 primary,PAFAH2 FP conf
CCOC(=O)CN1C(=O)S/C(=C\c2ccc(-c3ccc(C(=O)O)c(Cl)c3)o2)C1=O,-,-,-,-,-,-,.
O=C(COC(=O)c1cccs1)Nc1cccc(S(=O)(=O)N2CCCCC2)c1,-,.,-,-,69,.,64
C#CCOc1ccccc1/C=N/NC(=O)c1ccccc1OCc1ccccc1,-,-,-,-,-,-,.
O=C(COc1ccc(S(=O)(=O)Nc2ccccc2)cc1)NCc1ccccn1,.,.,-,-,-,.,.
CCOc1ncccc1C(=O)OCC(=O)Nc1ccc(S(=O)(=O)N2CCOCC2)cc1,-,-,-,-,-,-,.
CC1(C)CC(=O)C=C(Nc2cccc(Cl)c2Cl)C1,-,-,-,-,-,-,.
COCCNc1ccc([N+](=O)[O-])cc1C(=O)NC1CCCc2ccccc21 (stereo unspecified),-,-,-,-,-,-,.
C/C(=N\NC(=O)c1ccccn1)C12CC3CC(CC(C3)C1)C2,-,-,-,-,38,-,-
CCCSC1=N/C(=C\c2ccc([N+](=O)[O-])o2)C(=O)S1,.,.,-,-,40,.,-
Cc1c(C(c2cc3c(cc2Br)OCO3)c2c(C)n(C)n(-c3ccccc3)c2=O)c(=O)n(-c2ccccc2)n1C,-,-,-,-,81,-,77
Cc1ccc(NC(=O)c2cc3ccccc3cc2O)cc1,-,-,-,-,-,-,.
O=C(COC(=O)c1cc(-c2cccs2)nn1-c1ccccc1)Nc1cccc([N+](=O)[O-])c1,-,-,-,-,32,-,39
CCS(=O)(=O)c1ncc(Cl)c(C(=O)Nc2ccc(S(=O)(=O)N3CCC(C)CC3)cc2)n1,-,-,-,-,-,-,.
CC(=O)c1cccc(NC(=O)COC(=O)c2ccccc2C)c1,-,-,-,-,63,-,62
O=C(COC(=O)c1ccc(F)c(S(=O)(=O)N2CCOCC2)c1)NC1CCCCC1,-,.,-,-,71,-,60
Cc1ccc(C(=O)OCC(=O)NC(=O)c2cccn2C)cc1,-,-,-,-,47,-,38
CC(=O)c1c(C(C)=O)c(C)n(-c2ccc(C(=O)O)cc2)c1C,-,-,-,-,-,-,.
Cc1cccc(C)c1NC(=O)COC(=O)c1ccc(N2CCCC2)c([N+](=O)[O-])c1,-,-,-,-,63,-,59
CCOc1ncccc1C(=O)OCC(=O)Nc1cccc(C(C)=O)c1,-,-,-,-,62,-,55
